Assay outcomes deposited in PubChem by National Center for Advancing Translational Sciences (NCATS).
A selection: hits, their analogues and other compounds. The true share with any hit is near 3%.
SARS PLP yeast – blocks SARS-CoV papain-like protease in a yeast assay | Potency, µM (highest dose often 32.9 µM), most hits filed as activators | S. cerevisiae expressing SARS-CoV PLpro, growth rescue | 330,000 compounds, 0.19% hits | AID 485353; calls by dose curve; note: nearly all actives have a fitted effect of over 55% in size
Sm TGR inh – blocks Schistosoma mansoni thioredoxin glutathione reductase; Q962Y6; purified TGR, DTNB reduction, TNB absorbance 405 nm; 360,000 compounds, 3% hits; AID 485364; Potency, µM (highest dose often 114 µM), hits mostly inhibitors; active = well fitted inhibition curve with a large enough effect; inconclusive = small, poorly fitted or top-dose-only effect; inactive = no such curve, though single readings can be large or run the other way; note: nearly all actives have a fitted effect of over 60% in size
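TGR 20 nM + NADPH 100 uM (dispensed conc.), cpd preinc 15 min RT; start with NADPH (500 uM addition) then DTNB (15 mM addition). Kinetic TNB absorbance, 405 nm filter. Four-parameter Hill fit across titration.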
Of the large screens only hits and unclear results are named; the others gave an inactive call.

Cc1ccc(CN2CCNC(=O)C2CC(=O)N(C)Cc2cnccn2)cc1 (stereo not drawn)	Sm TGR inh inconclusive
O=C(Cn1cc(SCc2ccc(F)cc2)c2ccccc21)N1CCCC1	none (no result: SARS PLP yeast)
COC(=O)COc1ccc(/C=C2\C(=O)NC(=S)N(c3ccc(C)cc3)C2=O)cc1OC	Sm TGR inh 13µM
COc1ccc(/C(C)=N/NC(=O)c2cc(-c3cccnc3)nc3ccccc23)cc1	none
O=C1C(SCCO)=C(SCCO)C(=O)c2ccccc21	Sm TGR inh 0.501µM (no result: SARS PLP yeast)
COc1ccc(N2CCN(CCCNC(=O)c3sc4ncccc4c3-n3cccc3)CC2)cc1	none (no result: SARS PLP yeast)
COc1ccc(C2=CC(c3ccco3)n3ncnc3N2)cc1 (stereo not drawn)	Sm TGR inh 10µM
CCN(CC)C(NC(=O)Cc1ccccc1)C(Cl)(Cl)Cl (stereo not drawn)	Sm TGR inh 18µM
CCOc1cc(CNC(=O)c2ccc(C)c(NC(=O)c3nsc4ccccc34)c2)ccc1OC	none (no result: SARS PLP yeast)
Cc1ccc(-c2cc(C(F)(F)F)n3nc(C(=O)Nc4sc5c(c4C#N)CCC(C)C5)cc3n2)cc1 (stereo not drawn)	none (no result: SARS PLP yeast)
Cc1cccc(C(=O)Nc2ccc(C(=O)OCc3cc(=O)n4c(C)csc4n3)cc2)c1	none (no result: SARS PLP yeast)
Cc1cc(/C=C2\C(=O)NC(=O)N(c3ccccc3)C2=O)c(C)n1-c1ccc(C(=O)O)c(Cl)c1	Sm TGR inh 28µM
NC(=O)COc1ccccc1C1=NO[C@@](CC(=O)O)(C(=O)Nc2ccc3c(c2)OCCO3)C1	Sm TGR inh 18µM
O=[N+]([O-])c1ccc(Sc2cc[n+]([O-])c3ccccc23)c([N+](=O)[O-])c1	Sm TGR inh 7.9µM
COc1ccc(C2=NC(c3ccccc3)CO2)cc1 (stereo not drawn)	none
COC(=O)c1ccccc1NC1=C/C(=N\S(=O)(=O)c2cccs2)c2ccccc2C1=O	Sm TGR inh inconclusive
Cc1[nH]c2ccccc2c1C(c1ccncc1)N1CCN(c2ccccn2)CC1 (stereo not drawn)	Sm TGR inh 1µM
O=C(NNC(=O)c1ccc(Br)cc1)c1ccncc1	none
CCCc1cc(NCCCCO)n2c(nc3ccccc32)c1C#N	none
COC(=O)/C(=C/c1c[nH]c2ccccc12)NC(C)=O	none
O=C(/C=C/c1ccc(Cl)cc1)c1cccnc1	Sm TGR inh 14µM
CCN(CC)c1ccc(C=Nc2ccccc2)c(O)c1	none
Oc1ccc(C23CC4CC(CC(C4)C2)C3)cc1O	Sm TGR inh 1.8µM
O=C1C2CC=C(Cl)CC2C(=O)N1CCCCCCN1C(=O)C2CC=C(Cl)CC2C1=O (stereo not drawn)	Sm TGR inh 22µM
CCOC(=O)c1ccc(N2C(=O)CC(NC3CCN(C(=O)c4ccc(F)cc4)CC3)C2=O)cc1 (stereo not drawn)	Sm TGR inh 50µM
CN(C)CCNC(=O)CCCN1C(=O)c2cccnc2Oc2ccc(Cl)cc21	none (no result: SARS PLP yeast)
COc1ccc(-n2cc(C(=O)NCCc3cc(OC)ccc3OC)c3ccccc3c2=O)cc1	none (no result: SARS PLP yeast)
CCOc1ccc(CN(C)C(=O)CCNC(=O)c2ccco2)cc1	none
O=C(/C=C/c1ccccc1Cl)c1cccnc1	Sm TGR inh 13µM
COc1ccc(C(=O)Nc2ccc3c(c2)nc(CN2CCCC2)n3C)cc1	none
Cc1cccc(N2CCN(Cc3nc(-c4ccc(F)cc4F)oc3C)CC2)n1	none
CC(=O)N1CCc2nc3sc(C(=O)c4ccc(F)cc4)c(N)c3c(C(F)(F)F)c2C1	none (no result: SARS PLP yeast)
CCOc1ccc(CCNC(=O)Cn2ccc3cc(S(=O)(=O)N4CCCCCC4)ccc32)cc1	none (no result: SARS PLP yeast)
Cc1nn(C(=O)c2ccccc2)c(C)c1S(=O)(=O)N1CCOCC1	none (no result: SARS PLP yeast)
Cc1cc2ccccn2c1C(C[N+](=O)[O-])c1ccc(N(C)C)cc1 (stereo not drawn)	Sm TGR inh inconclusive
CCOC(=O)C1CCN(C(c2cc3ccc(C)cc3[nH]c2=O)c2nnnn2C2CCCCC2)CC1 (stereo not drawn)	Sm TGR inh 10µM
CCOc1ccc(N2C(=O)CC(Sc3nccc(C)n3)C2=O)cc1 (stereo not drawn)	none
COc1ccc(C(C)=O)cc1COC(=O)CNC(=O)c1cc(C)cc(C)c1	Sm TGR inh 31.6µM
Cc1ccc(/C=C/c2onc(C)c2S(=O)(=O)N2CCC(C(=O)N3CCC(N(C)C(C)C)CC3)CC2)cc1	none (no result: SARS PLP yeast)
COc1ccc2c(Sc3ccc(Cl)cc3)c(C(=O)NCCCN3CCCCC3)[nH]c2c1	none (no result: SARS PLP yeast)
CC(C)(C=O)C1=CC(=O)c2ccccc2C1=O	Sm TGR inh 3.2µM
COc1ccc(CNC(=O)c2ccc(Cn3nc(C)cc3C)o2)cc1	none
N#Cc1ccccc1OCC(=O)Nc1ccc2c(c1)OCCO2	none
COc1cc(C2c3c(n[nH]c3C)C(=O)N2c2ccc(C)cc2)ccc1O (stereo not drawn)	Sm TGR inh inconclusive
Cc1cc(C(=O)CSc2nncs2)c(C)n1Cc1ccco1	none
COc1ccc(NC(=O)CSc2nnc(Cn3cnc4ccccc43)o2)cc1	none
CCC(=O)Nc1ccc(-c2nnc3c4ccccc4c(C)nn23)cc1	none (no result: SARS PLP yeast)
Cc1ccc(C(=O)NC(=S)NCc2ccccc2)cc1	Sm TGR inh 6.3µM
N#C/C(=C\c1cn(-c2ccccc2)nc1-c1cc2ccccc2o1)c1nc2ccccc2[nH]1	none
CCn1c(CNC(=O)c2ccco2)nnc1SCC(=O)c1ccc(F)cc1	none
COc1cccc(-c2nc(-c3ccc4c(c3)-c3ccccc3S4(=O)=O)c(-c3ccccc3)[nH]2)c1OC	Sm TGR inh inconclusive
Cc1ccc(CNC(=O)c2cccc(Nc3nc4ccccc4n4nnnc34)c2)cc1	none (no result: SARS PLP yeast)
CCc1ccc(C(=O)Cn2ncc(Cl)c(Cl)c2=O)cc1	Sm TGR inh inconclusive
CC(=O)c1ccc(-n2nncc2C(C)(C)C)cc1	none
CCOC(=O)C(C)NC(=O)c1c(C)oc2ncn(CC(C)C)c(=O)c12 (stereo not drawn)	none (no result: SARS PLP yeast)
COc1cc(C(=O)CC2(O)C(=O)N(Cc3ccccc3Cl)c3ccccc32)cc(OC)c1OC (stereo not drawn)	none (no result: SARS PLP yeast)
COc1cc(/C=N/c2oc(C)c(C)c2C#N)cc(Br)c1O	Sm TGR inh 11µM
CC(=O)Nc1cccc(C2=CC(c3ccco3)n3ncnc3N2)c1 (stereo not drawn)	Sm TGR inh 13µM
COc1ccc(CCN2C(=O)CC(Sc3ncccc3C(=O)O)C2=O)cc1OC (stereo not drawn)	Sm TGR inh 11µM
Cc1ccc(/C=C/C(=O)Nc2cccnc2)o1	Sm TGR inh 8.9µM
COC(=O)N1C(=O)[C@](c2ccccc2)(C2CCCCC2)N1C(=O)OC	Sm TGR inh 5µM
CC(CCc1ccccc1)NC(=O)Cc1ccccc1 (stereo not drawn)	none
CCCCN(C)C(=O)C1CCN(c2ccc(S(=O)(=O)N3CCOCC3)cc2[N+](=O)[O-])CC1	Sm TGR inh 45µM
COc1ccc(-c2cc(C)no2)cc1S(=O)(=O)NCc1cccs1	none (no result: SARS PLP yeast)
COc1ccc(CN(C(=O)c2cc3ccccc3oc2=O)C2CCS(=O)(=O)C2)cc1OC (stereo not drawn)	none
COc1ccc(CN2C(=O)[C@@H]3C(c4ccc(F)cc4)=NO[C@@H]3C2=O)cc1	none
COc1ccc(S(=O)(=O)NCc2nc(-c3ccccc3)no2)cc1	none (no result: SARS PLP yeast)
CCn1c(=O)n(CC)c2cc(N3CCCC3)c(NC(=O)Nc3cc(C)cc(C)c3)cc21	none (no result: SARS PLP yeast)
